Out of some 5,500 compounds screened, about 2,000 (36%) were called active. Not shown: some 18% with an inconclusive outcome. Cut-off read from the data, not from the text of the source: active = normalized growth mostly below about 0.91 (no sharp cut-off); inconclusive = no clear call, values can overlap the other calls; inactive = mostly above about 0.92. The list shows a part of the results.
Experiment: chemical genetic growth profiling, strain panel (AID 1159580);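 note: tested at 20 µM; growth read once vehicle control cultures reached saturation at 30 °C; 1 = growth at the plate median or of vehicle wells; lower values mean less growth of the strain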
Conditions: growth OD

Measured: normalized growth

O=C(O)c1cc2ccccc2[nH]1
inactive: S. cerevisiae deletion strains, locus YJR075W, strain HOC1, stronger effect = lower value 1.01 | S. cerevisiae deletion strains, locus YKL009W, strain mrt4, stronger effect = lower value 0.991 | S. cerevisiae deletion strains, locus YKL068W, stronger effect = lower value 1 | S. cerevisiae deletion strains, locus YKL085W, strain MDH1 (second series), stronger effect = lower value 1.02 | S. cerevisiae deletion strains, locus YKL085W, strain MDH1, stronger effect = lower value 1.02 | S. cerevisiae deletion strains, locus YKL160W, strain elf1, stronger effect = lower value 0.972 | S. cerevisiae deletion strains, locus YKL190W, strain CNB1, stronger effect = lower value 1 | S. cerevisiae deletion strains, locus YKR001C, strain vps1, stronger effect = lower value 1.02 | S. cerevisiae deletion strains, locus YKR026C, strain gcn3, stronger effect = lower value 0.961 | S. cerevisiae deletion strains, locus YKR091W, strain srl3, stronger effect = lower value 0.98 | S. cerevisiae deletion strains, locus YLL001W, strain dnm1, stronger effect = lower value 0.974 | S. cerevisiae deletion strains, locus YLL026W, stronger effect = lower value 1 | S. cerevisiae deletion strains, locus YLL041C, strain sdh2, stronger effect = lower value 0.989 | S. cerevisiae deletion strains, locus YLR027C, strain aat2, stronger effect = lower value 0.993 | S. cerevisiae deletion strains, locus YLR039C, strain RIC1, stronger effect = lower value 1.01 | S. cerevisiae deletion strains, locus YLR058C, strain SHM2, stronger effect = lower value 1.01 | S. cerevisiae deletion strains, locus YLR102C, strain apc9, stronger effect = lower value 1.02 | S. cerevisiae deletion strains, locus YLR113W, strain HOG1, stronger effect = lower value 0.95 | S. cerevisiae deletion strains, locus YLR221C, strain rsa3, stronger effect = lower value 0.989 | S. cerevisiae deletion strains, locus YLR258W, strain gsy2, stronger effect = lower value 0.989 | S. cerevisiae deletion strains, locus YLR262C, strain YPT6 (second series), stronger effect = lower value 0.991 | S. cerevisiae deletion strains, locus YLR262C, strain YPT6, stronger effect = lower value 1.05 | S. cerevisiae deletion strains, locus YLR268W, strain sec22, stronger effect = lower value 1.01 | S. cerevisiae deletion strains, locus YLR320W, strain mms22, stronger effect = lower value 1.01 | S. cerevisiae deletion strains, locus YLR330W, strain CHS5, stronger effect = lower value 1.01 | S. cerevisiae deletion strains, locus YLR342W, strain FKS1 (second series), stronger effect = lower value 0.993 | S. cerevisiae deletion strains, locus YLR342W, strain FKS1, stronger effect = lower value 0.991 | S. cerevisiae deletion strains, locus YLR357W, strain rsc2, stronger effect = lower value 0.983 | S. cerevisiae deletion strains, locus YLR370C, strain arc18, stronger effect = lower value 0.989 | S. cerevisiae deletion strains, locus YLR371W, strain rom2, stronger effect = lower value 1.01 | S. cerevisiae deletion strains, locus YLR384C, strain iki3, stronger effect = lower value 0.976 | S. cerevisiae deletion strains, locus YLR418C, strain cdc73, stronger effect = lower value 1.01 | S. cerevisiae deletion strains, locus YML016C, strain PPZ1, stronger effect = lower value 1.01 | S. cerevisiae deletion strains, locus YML032C, strain rad52, stronger effect = lower value 1 | S. cerevisiae deletion strains, locus YML120C, strain ndi1, stronger effect = lower value 0.979 | S. cerevisiae deletion strains, locus YML124C, strain tub3, stronger effect = lower value 1.01 | S. cerevisiae deletion strains, locus YMR058W, strain fet3, stronger effect = lower value 0.975 | S. cerevisiae deletion strains, locus YMR078C, strain ctf18, stronger effect = lower value 1.02 | S. cerevisiae deletion strains, locus YMR125W, strain sto1, stronger effect = lower value 0.941 | S. cerevisiae deletion strains, locus YMR129W, stronger effect = lower value 0.987 | S. cerevisiae deletion strains, locus YMR205C, strain PFK2, stronger effect = lower value 1.02 | S. cerevisiae deletion strains, locus YMR223W, strain ubp8, stronger effect = lower value 1.01 | S. cerevisiae deletion strains, locus YMR231W, strain pep5, stronger effect = lower value 1 | S. cerevisiae deletion strains, locus YMR263W, strain SAP30, stronger effect = lower value 1.01 | S. cerevisiae deletion strains, locus YMR307W, strain GAS1, stronger effect = lower value 1.04 | S. cerevisiae deletion strains, locus YNL067W, strain RPL9B, stronger effect = lower value 1.01 | S. cerevisiae deletion strains, locus YNL071W, strain lat1, stronger effect = lower value 0.986 | S. cerevisiae deletion strains, locus YNL128W, strain TEP1, stronger effect = lower value 1 | S. cerevisiae deletion strains, locus YNL153C, strain GIM3, stronger effect = lower value 1.01 | S. cerevisiae deletion strains, locus YNL183C, strain NPR1, stronger effect = lower value 0.915 | S. cerevisiae deletion strains, locus YNL209W, strain ssb2, stronger effect = lower value 0.984 | S. cerevisiae deletion strains, locus YNL233W, strain BNI4, stronger effect = lower value 1 | S. cerevisiae deletion strains, locus YNL248C, strain rpa49, stronger effect = lower value 0.954 | S. cerevisiae deletion strains, locus YNL250W, strain rad50, stronger effect = lower value 1 | S. cerevisiae deletion strains, locus YNL271C, strain bni1, stronger effect = lower value 1.01 | S. cerevisiae deletion strains, locus YNL298W, strain CLA4, stronger effect = lower value 1 | S. cerevisiae deletion strains, locus YNL307C, strain MCK1, stronger effect = lower value 1.02 | S. cerevisiae deletion strains, locus YNL322C, strain KRE1 (second series), stronger effect = lower value 0.979 | S. cerevisiae deletion strains, locus YNL322C, strain KRE1, stronger effect = lower value 1.02 | S. cerevisiae deletion strains, locus YNR049C, strain mso1, stronger effect = lower value 0.983 | S. cerevisiae deletion strains, locus YNR052C, strain pop2, stronger effect = lower value 1.02 | S. cerevisiae deletion strains, locus YOL006C, strain TOP1, stronger effect = lower value 1.04 | S. cerevisiae deletion strains, locus YOL012C, strain htz1 1.07 | S. cerevisiae deletion strains, locus YOL147C, strain pex11, stronger effect = lower value 1.01 | S. cerevisiae deletion strains, locus YOR001W, strain rrp6, stronger effect = lower value 0.963 | S. cerevisiae deletion strains, locus YOR061W, strain CKA2, stronger effect = lower value 1.01 | S. cerevisiae deletion strains, locus YOR069W, strain VPS5, stronger effect = lower value 0.991 | S. cerevisiae deletion strains, locus YOR070C, strain gyp1, stronger effect = lower value 0.999 | S. cerevisiae deletion strains, locus YOR080W, strain dia2, stronger effect = lower value 0.99 | S. cerevisiae deletion strains, locus YOR083W, strain WHI5, stronger effect = lower value 0.967 | S. cerevisiae deletion strains, locus YOR106W, strain vam3, stronger effect = lower value 0.972 | S. cerevisiae deletion strains, locus YOR136W, strain idh2, stronger effect = lower value 1.02 | S. cerevisiae deletion strains, locus YOR144C, strain elg1, stronger effect = lower value 1.02 | S. cerevisiae deletion strains, locus YOR184W, strain ser1, stronger effect = lower value 1 | S. cerevisiae deletion strains, locus YOR231W, strain MKK1, stronger effect = lower value 0.995 | S. cerevisiae deletion strains, locus YOR265W, strain rbl2, stronger effect = lower value 0.991 | S. cerevisiae deletion strains, locus YOR270C, strain vph1, stronger effect = lower value 0.974 | S. cerevisiae deletion strains, locus YOR290C, strain snf2, stronger effect = lower value 0.955 | S. cerevisiae deletion strains, locus YOR316C, strain cot1, stronger effect = lower value 1.02 | S. cerevisiae deletion strains, locus YPL051W, strain arl3, stronger effect = lower value 0.979 | S. cerevisiae deletion strains, locus YPL055C, strain LGE1, stronger effect = lower value 0.998 | S. cerevisiae deletion strains, locus YPL078C, strain atp4, stronger effect = lower value 0.948 | S. cerevisiae deletion strains, locus YPL106C, strain sse1, stronger effect = lower value 0.972 | S. cerevisiae deletion strains, locus YPL240C, strain hsp82, stronger effect = lower value 0.997 | S. cerevisiae deletion strains, locus YPL241C, strain CIN2, stronger effect = lower value 1.06 | S. cerevisiae deletion strains, locus YPL256C, strain CLN2, stronger effect = lower value 1 | S. cerevisiae deletion strains, locus YPR119W, strain clb2, stronger effect = lower value 1 | S. cerevisiae deletion strains, locus YPR141C, strain kar3, stronger effect = lower value 0.996 | S. cerevisiae deletion strains, locus YPR163C, strain tif3, stronger effect = lower value 1.01 | S. cerevisiae deletion strains, locus YPR167C, strain met16, stronger effect = lower value 1.02 | S. cerevisiae deletion strains, strain wtn01, stronger effect = lower value 1.01 | S. cerevisiae strains, strain wild type, stronger effect = lower value 0.994

Source: PubChem BioAssay AID1159580 (chemical genetic matrix, 2015)
